The whole screen tested about 39,000 compounds, of which about 3,300 (8.5%) were called active. This excerpt belongs to a sample that is enriched for actives.
tested on: HepG2; experiment: cytotoxicity call (relative viability < 0.9); settings: 10 µM

SMILES | cytotoxicity call
CO[C@@]12[C@H](COC(N)=O)C3=C(C(=O)C(C)=C(N)C3=O)N1C[C@@H]1N[C@@H]12 | inactive
Cc1noc(C)c1NC(=O)N(C)C[C@@H]1Oc2ccc(NC(=O)Cn3cnnn3)cc2C(=O)N([C@H](C)CO)C[C@@H]1C | inactive
C[C@H](CO)N1C[C@H](C)[C@@H](CN(C)Cc2ccc(C(F)(F)F)cc2)Oc2ccc(NS(=O)(=O)c3ccc(Cl)cc3)cc2C1=O | active
CC(C)NC(=O)Nc1ccc2c(c1)CC(=O)N([C@@H](C)CO)C[C@H](C)[C@@H](CN(C)Cc1ccc(Oc3ccccc3)cc1)O2 | inactive
O=C(Nc1cccnc1)c1nc2ncccn2n1 | inactive
COc1ccc(S(=O)(=O)N(C)C[C@H]2Oc3ccc(N(C)C)cc3CC(=O)N([C@H](C)CO)C[C@H]2C)cc1 | inactive
COc1cccc(S(=O)(=O)N(C)C[C@@H]2Oc3ncc(-c4ccccc4)cc3C(=O)N([C@H](C)CO)C[C@@H]2C)c1 | inactive
CCCNC(=O)N[C@H]1CC[C@H](CC(=O)N2CCN(C)CC2)O[C@H]1CO | inactive
CCC(C)C1NC(=O)C(CCNCS(=O)(=O)[O-])NC(=O)C(NC(=O)C(CCNCS(=O)(=O)[O-])NC(=O)C(NC(=O)C(CCNCS(=O)(=O)[O-])NC(=O)CCCCC(C)C)C(C)O)CCNC(=O)C(C(C)O)NC(=O)C(CCNCS(=O)(=O)[O-])NC(=O)C(CCNCS(=O)(=O)[O-])NC(=O)C(C(C)CC)NC1=O.[Na+].[Na+].[Na+].[Na+].[Na+] (stereo not drawn) | active
C[C@H](CO)N1C[C@H](C)[C@H](CN(C)S(=O)(=O)c2cccc(F)c2)Oc2ncc(C#Cc3cccc(F)c3)cc2C1=O | inactive
C[C@@H]1CN([C@@H](C)CO)C(=O)c2cc(NS(=O)(=O)c3ccccc3)ccc2O[C@@H](C)CCCCO[C@H]1CN(C)C(=O)Nc1cccc2ccccc12 | active
COc1ccc(S(=O)(=O)N(C)C[C@@H]2Oc3c(NC(=O)Nc4cccc5ccccc45)cccc3C(=O)N([C@H](C)CO)C[C@H]2C)cc1 | active
C=CCOC(=O)[C@H]1[C@@H]2C(=O)O[C@@H](c3ccccc3)[C@@H](c3ccccc3)N2[C@@H](c2ccc(OCCOC(=O)[C@H]3C[C@H]4C(=O)N[C@@H](CCCCNC(C)=O)C(=O)N4[C@H]3c3cccc(OCCO)c3)cc2)[C@]12C(=O)Nc1ccc(I)cc12 | inactive
C[C@@H]1CN([C@H](C)CO)C(=O)c2cc(-c3ccncc3)cnc2O[C@@H]1CN(C)S(=O)(=O)c1ccc(F)cc1 | inactive
COc1ccc(OC)c(S(=O)(=O)N2[C@@H]3CC[C@@H](C3)[C@H]2c2nc3cccc(OCc4ccccc4)c3[nH]2)c1 | inactive
NCCc1cc2nc(-c3ccncc3)ccn2n1 | inactive
Cc1ccc(S(=O)(=O)N(C)C[C@@H]2Oc3ccc(NS(=O)(=O)c4ccc(F)cc4)cc3C(=O)N([C@@H](C)CO)C[C@H]2C)cc1 | inactive
C[C@@H]1CN([C@H](C)CO)C(=O)c2cc(NC(=O)CCC(F)(F)F)ccc2O[C@@H](C)CCCCO[C@@H]1CN(C)Cc1ccc(Cl)c(Cl)c1 | active
C[C@@H]1CCCCO[C@@H](CN(C)C(=O)Nc2cccc3ccccc23)[C@H](C)CN([C@H](C)CO)C(=O)c2cc(NC(=O)CCC(F)(F)F)ccc2O1 | inactive
C[C@H](CO)N1C[C@H](C)[C@@H](CN(C)S(C)(=O)=O)Oc2ccc(NS(=O)(=O)c3ccc(F)cc3)cc2C1=O | inactive
C[C@@H]1CN([C@@H](C)CO)C(=O)c2cccc(NC(=O)c3ccncc3)c2O[C@@H]1CN(C)S(=O)(=O)c1cccs1 | active
O=C1NCc2ccccc21 | inactive

SMILES | cytotoxicity call
c1ccc2c(CSc3nc4ccccc4s3)cccc2c1 | inactive
C[C@@H]1CN([C@@H](C)CO)C(=O)c2cc(NC(=O)Nc3ccc4c(c3)OCO4)ccc2O[C@@H](C)CCCCO[C@@H]1CN(C)S(=O)(=O)c1ccccc1 | inactive
CN1CCN(C(=O)C[C@@H]2C[C@H]3c4cc(NC(=O)c5ccc6c(c5)OCO6)ccc4O[C@H]3[C@H](CO)O2)CC1 | inactive
C[C@@H](Oc1cc(-n2cnc3ccc(CN4CCN(C)CC4)cc32)sc1C(N)=O)c1ccccc1C(F)(F)F | active
O=c1nc[nH]c2ncccc12 | inactive
C=CC[C@H](CC(=O)NCCO)C(=O)N[C@H](COC(=O)[C@@H](CC=C)CC(=O)OC(C)(C)C)c1ccccc1 | inactive
CCCC#Cc1ccc2c(c1)O[C@@H](CN(C)S(=O)(=O)c1cccc(OC)c1)[C@@H](C)CN([C@@H](C)CO)S2(=O)=O | inactive
COC(=O)CCCCCCC(=O)N/N=C/[C@H](O)[C@@H](O)[C@H](O[C@@H]1O[C@H](CO)[C@H](O)[C@H](O)[C@H]1O)[C@H](O)CO | inactive
O=C(O)c1cc(O)c2cccc(O)c2n1 | inactive
C[C@@H]1CCCCO[C@H](CN(C)C(=O)Nc2ccc(C(F)(F)F)cc2)[C@H](C)CN([C@@H](C)CO)C(=O)c2cc(NS(=O)(=O)c3ccccc3)ccc2O1 | active
C[C@@H]1CN([C@H](C)CO)C(=O)c2cccc(NS(=O)(=O)c3cccs3)c2O[C@H]1CN(C)Cc1ccc(-c2ccccc2)cc1 | inactive
COc1cccc(NC(=O)N2C[C@@H](O)COC[C@H]3O[C@@H](CC(=O)NCc4ccccc4F)CC[C@@H]32)c1 | inactive
COc1cc2nc(N3CCN(C(=O)C4CCCO4)CC3)nc(N)c2cc1OC.Cl (stereo not drawn) | active
CC1CCC(NC(=O)N(CCCl)[NH2+][O-])CC1 (stereo not drawn) | inactive
CCN(CC)CCCCNc1ncc2cc(-c3c(Cl)cccc3Cl)c(NC(=O)NC(C)(C)C)nc2n1 | active
O=C(C[C@H]1CC[C@@H]2[C@H](COC[C@H](O)CN2S(=O)(=O)c2ccc(F)cc2)O1)N[C@H]1CCN(Cc2ccccc2)C1 | inactive
O=C(O)CNS(=O)(=O)c1ccccc1F | inactive
C[C@H]1CN([C@@H](C)CO)C(=O)c2cc(NC(=O)Nc3ccc(F)cc3)ccc2O[C@@H]1CN(C)Cc1ccc(-c2ccccc2)cc1 | inactive
C[C@@H]1CN([C@@H](C)CO)C(=O)c2cc(NC(=O)Cc3ccccc3)ccc2O[C@H]1CN(C)Cc1ccc(Oc2ccccc2)cc1 | inactive
O=C1C=CC(=O)N1 | active
C[C@@H]1CCCCO[C@H](CN(C)C(=O)C2CCCCC2)[C@@H](C)CN([C@@H](C)CO)C(=O)c2cc(NC(=O)Nc3ccc(F)cc3)ccc2O1 | active
CCCNC(=O)N1C[C@@H](O)COC[C@@H]2O[C@@H](CC(=O)NCc3ccncn3)CC[C@H]21 | inactive
